24 compounds from PubChem BioAssay (NCATS) can be followed below.

Holding throughout (test): qHTS profiling for inhibitors of Plasmodium falciparum proliferation (AID 504749); also: nearly all actives have a fitted effect of over 60% in size
Conditions in all cases: P. falciparum in erythrocytes, SYBR Green DNA, 72 h; series mostly up to 28.7 µM
On the technique in general: In qHTS, concentration-response curves come from the screen itself.

For one assay, the system named is CP250. The essentials:
(§1)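 Quantitative HTS: compounds pinned into medium, infected erythrocytes added (0.3% parasitemia, 2.5% hematocrit), 72 h culture at 37 C under 5% CO2. Saponin/Triton lysis with SYBR Green I, overnight RT, then fluorescence read.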

A further assay has as its system CP252. The gist of the method: as §1
The test system of a further assay is CP256. The essentials: as §1
The next assay relates to CP265. The gist of the method:
as §1

The next assay deals with CP266. The gist of the method:
as §1

A further assay relates to CP268. The gist of the method:
as §1

For another assay, the system named is CP269. The gist of the method:
as §1

A further assay deals with CP286. The gist of the method: as §1
The next assay concerns CP260. The essentials:
as §1

The test system of the next assay is CP262. The essentials: as §1

Results filed as inconclusive are left out. Activity calls are given as the source filed them. Calls follow the shape of the dose curve; as a rule, active = well fitted inhibition curve with a large enough effect; inconclusive = small, poorly fitted or top-dose-only effect; inactive = flat fitted curve, though single readings scatter.
Potency is read from the fitted curve at half-maximal effect.

Turning to `CCC1(c2ccccc2)C(=O)NCNC1=O`, the Potency entry in the assay on CP250, with CP252, in the assay on CP256, with CP265, with CP266 and in the assay on CP268 was “inactive” each time. Besides, the Potency entry in the assay on CP269 and in the assay with CP286 was “inactive” throughout.
`O=c1c(O)c(-c2ccc(O)c(O)c2)oc2cc(O)cc(O)c12`: the Potency result in the assay with CP266 was “inactive”. Also, the Potency with CP286 was 11.2 µM (active).
On to `OCCN1CCN(CCCN2c3ccccc3Sc3ccc(C(F)(F)F)cc32)CC1`, for which the Potency was 12.6 µM (active) in the assay with CP250; 10 µM (active) with CP252; 3.16 µM (active) in the assay with CP256; 7.94 µM (active) in the assay with CP260; 5.36 µM (active) with CP262; 11.2 µM (active) in the assay on CP265. Further, the Potency with CP268 is 13.5 µM (active); in the assay with CP269 it was 6.01 µM (active); in the assay on CP286 it was 2.51 µM (active).
For the compound `CC(=O)OCC(CCn1cnc2cnc(N)nc21)COC(C)=O`, the Potency result in the assay on CP250, with CP252, with CP256, in the assay on CP260, in the assay with CP262 and in the assay with CP265 was “inactive” each time. Also, the Potency entry with CP268, in the assay on CP269 and with CP286 was “inactive” throughout.
On to `Clc1ccc(C(c2ccccc2Cl)C(Cl)Cl)cc1` (stereo not given), for which the Potency result with CP250, in the assay with CP252, in the assay with CP256, in the assay with CP262, with CP265 and with CP266 was “inactive” in each case. Besides, in the assay with CP269, the Potency entry is “inactive”.
As to `COC(=O)Nc1nc2ccc(C(=O)c3cccs3)cc2[nH]1`, the Potency result in the assay with CP250, in the assay with CP252, in the assay with CP256, with CP262, in the assay with CP265 and with CP266 was “inactive” in each case. Also, the Potency entry in the assay on CP268, in the assay with CP269 and with CP286 was “inactive” each time.
In the case of `CN(C)CCCN1c2ccccc2CCc2ccc(Cl)cc21`, the Potency result in the assay with CP250, with CP252, with CP265 and with CP268 was “inactive” in each case.
On to `Nc1nc2c(ncn2COC(CO)CO)c(=O)[nH]1`, for which the Potency result in the assay on CP250, in the assay on CP252, with CP256, in the assay on CP260, with CP262 and in the assay on CP265 was “inactive” each time. In addition, the Potency result with CP268, with CP269 and in the assay on CP286 was “inactive” throughout.
For the compound `CN1CCC(=C2c3ccccc3CC(=O)c3sccc32)CC1`, the Potency entry in the assay with CP250, with CP252, in the assay on CP262, with CP266 and in the assay with CP286 was “inactive” in each case. In addition, in the assay on CP265, the Potency is 10 µM (active).
As to `O=C1c2c(O)ccc(O)c2C(=O)c2c(NCCNCCO)ccc(NCCNCCO)c21`, the Potency is 3.16 µM (active) in the assay with CP250; 3.16 µM (active) with CP252; 1 µM (active) with CP260; 5.1 µM (active) in the assay with CP266; 7.21 µM (active) with CP268; 7.21 µM (active) in the assay on CP269. Besides, in the assay on CP286, the Potency was 1.12 µM (active).
For the compound `NC12CC3CC(CC(C3)C1)C2`, the Potency result with CP250, with CP252, in the assay with CP260, in the assay on CP262, with CP265 and with CP266 was “inactive” throughout. The Potency entry in the assay with CP268, with CP269 and in the assay with CP286 was “inactive” throughout.
As for `CN(C)C(=N)N=C(N)N`, the Potency result in the assay with CP250, with CP252, with CP256, in the assay on CP260, in the assay on CP265 and with CP266 was “inactive” throughout. Also, the Potency result with CP286 was “inactive”.
Consider `Cc1cn([C@H]2C=C[C@@H](CO)O2)c(=O)[nH]c1=O`, for which the Potency entry with CP250, with CP252, in the assay with CP256, in the assay with CP260, in the assay on CP262 and with CP265 was “inactive” throughout. Also, the Potency entry in the assay on CP268, in the assay on CP269 and with CP286 was “inactive” throughout.
For `COc1nc(C)nc(Cl)c1NC1=NCCN1`, the Potency entry with CP250, in the assay on CP252, in the assay with CP256, in the assay on CP260, with CP262 and in the assay on CP265 was “inactive” each time. For the same compound, the Potency entry in the assay on CP268, with CP269 and in the assay with CP286 was “inactive” in each case.
Turning to `CC#C[C@]1(O)CC[C@H]2[C@@H]3CCC4=CC(=O)CCC4=C3[C@@H](c3ccc(N(C)C)cc3)C[C@@]21C`, the Potency is 16.9 µM (active) in the assay with CP268 and 13.5 µM (active) with CP269.
For `O=c1[nH]cc(F)c(=O)[nH]1`, the Potency result with CP262 and with CP266 was “inactive” throughout.
Turning to `CCCCc1oc2ccccc2c1C(=O)c1cc(I)c(OCCN(CC)CC)c(I)c1`, the Potency in the assay with CP250 was 7.94 µM (active); in the assay with CP252, 11.2 µM (active); in the assay with CP256, 12.6 µM (active); in the assay with CP260 it was 3.98 µM (active); in the assay on CP265, 7.08 µM (active); with CP286, 11.2 µM (active). In addition, in the assay on CP266, the Potency result was “inactive”.
Consider `CN(C)CCOC(c1ccccc1)c1ccccc1`, for which the Potency entry in the assay with CP250, with CP262, with CP266 and in the assay with CP269 was “inactive” throughout. For the same compound, the Potency in the assay on CP260 was 5.62 µM (active).
As for `CCOC(=O)Nc1ccc(NCc2ccc(F)cc2)nc1N`, the Potency in the assay with CP252 is 8.91 µM (active); in the assay with CP256 it was 10 µM (active); in the assay with CP260, 11.2 µM (active); in the assay with CP262, 12 µM (active); in the assay on CP265, 11.2 µM (active); with CP286, 8.91 µM (active).
In the case of `CC(C)NCC(O)COc1ccc(CCOCC2CC2)cc1` (stereo not given), the Potency entry in the assay with CP250, in the assay with CP252, with CP256, in the assay with CP262, in the assay with CP266 and with CP268 was “inactive” in each case. Further, the Potency result with CP286 was “inactive”.
As to `CNCCCC12CCC(c3ccccc31)c1ccccc12`, the Potency result with CP250, in the assay on CP252, with CP256, with CP262, in the assay on CP266 and in the assay with CP268 was “inactive” in each case.
`Cc1ccc(-c2cc(C(F)(F)F)nn2-c2ccc(S(N)(=O)=O)cc2)cc1`: the Potency with CP286 was 8.91 µM (active).
In the case of `Clc1ccc2c(c1)C(N1CCNCC1)=Nc1ccccc1O2`, the Potency result in the assay on CP250, with CP262, with CP266, in the assay on CP268 and in the assay on CP269 was “inactive” throughout.
`CC[C@@]1(O)C(=O)OCc2c1cc1n(c2=O)Cc2cc3c(CN(C)C)c(O)ccc3nc2-1`: the Potency in the assay with CP250 was 4.47 µM (active); in the assay on CP260, 6.31 µM (active); with CP265 it was 6.31 µM (active); in the assay with CP286, 5.62 µM (active). Moreover, in the assay with CP266, the Potency entry is “inactive”.
